According to paper PMC12751014, “Non-Catalytic Inhibitors of the p38/MK2 Interface: Repurposing Approved Drugs to Target Neuroinflammation in Alzheimer’s Disease” (Journal of Medicinal Chemistry, 2025):
The whole screen tested about 1,900 compounds, of which about 50 (3%) showed an effect of 50% or more. Only a selection was taken, and strong results are over-represented in it overall.

The compounds below were run against p38/MK2 protein–protein interaction (VF-p38α / GST-MK2) (Homo sapiens, UniProt Q16539) (assay: primary screen, percent of control activity; higher = less effect of the substance).
Set-up: species or system HEK293T cell lysate transfected with VF-p38α and GST-MK2; unclear (methods say 'quintuplet replicates')
Description: The TR-FRET assay was conducted in a 1536-well plate (Corning, catalog no. 3724) with HEK293T cell lysate transfected with VF-p38α and GST-MK2. Cell-lysate concentration was optimized with a titration experiment. Anti-Flag-Tb and anti-GST-d2 antibodies (Revvity, catalog no. 61FGBTLB) were used to couple p38α and MK2, respectively. A multiple-drop Combi dispenser (Thermo Scientific) combined reaction mixtures in quintuplet replicates. The TR-FRET signals were measured using a BMG Labtech PHERAstar FSX plate reader and normalized to the percent of DMSO control.

Chain of p38/MK2 protein–protein interaction (VF-p38α / GST-MK2) (Q16539 2-360 limits assumed): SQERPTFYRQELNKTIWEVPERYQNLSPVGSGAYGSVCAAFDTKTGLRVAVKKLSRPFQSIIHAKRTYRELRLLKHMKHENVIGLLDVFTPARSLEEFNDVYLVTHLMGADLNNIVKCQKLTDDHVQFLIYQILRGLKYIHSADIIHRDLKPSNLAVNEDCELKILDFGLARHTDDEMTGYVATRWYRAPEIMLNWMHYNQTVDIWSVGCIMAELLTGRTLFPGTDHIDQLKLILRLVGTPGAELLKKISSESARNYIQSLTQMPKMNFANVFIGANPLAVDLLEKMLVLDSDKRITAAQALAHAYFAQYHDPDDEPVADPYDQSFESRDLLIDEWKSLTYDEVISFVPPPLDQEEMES

Q: With `O.O=c1c(O)c(-c2ccc(O)cc2O)oc2cc(O)cc(O)c12` as the compound, how does the Pct of control read?
A: 27%

Q: For `COc1ccc(-c2ccc3ncc4c(c3c2)n(-c2ccc(N3CCNCC3)c(C(F)(F)F)c2)c(=O)n4C)cn1.O=C(O)C=CC(=O)O`, which Pct of control is on record?
A: 45%

Q: How did the Pct of control turn out when `O=C(O)C=CC(=O)O.c1ccc2nc(N3CCNCC3)ccc2c1` was run?
A: 98.6%

Q: Which Pct of control does the source give for `Cc1cc2c(cc1S(N)(=O)=O)S(=O)(=O)CCC2` here?
A: 94.1%

Q: `CNC(=O)c1cc(Oc2ccc(NC(=O)Nc3ccc(Cl)c(C(F)(F)F)c3)cc2)ccn1.Cc1ccc(S(=O)(=O)O)cc1` was tested. Which Pct of control did it give?
A: 69.1%

Q: With `C=C1C(=O)[C@]23[C@H](O)[C@H]1CC[C@H]2[C@@]12CO[C@]3(O)[C@@H](O)[C@@H]1C(C)(C)CC[C@@H]2O` as the compound, how does the Pct of control read?
A: 42.8%

Q: With `Cc1cc(O)c2c(c1)C(=O)c1cccc(O)c1C2=O` as the compound, how does the Pct of control read?
A: 94%

Q: For `N#CC(c1ccc(Cl)cc1)c1c(Cl)cc(-n2ncc(=O)[nH]c2=O)cc1Cl` (stereo not drawn), which Pct of control is on record?
A: 72%

Q: `COc1cc(-c2ncn(C=CC(=O)OC(C)C)n2)cc(C(F)(F)F)c1` was tested. Which Pct of control did it give?
A: 91.8%

Q: How did the Pct of control turn out when `CCCCCCOC(=O)N=C(N)c1ccc(NCc2nc3cc(C(=O)N(CCC(=O)OCC)c4ccccn4)ccc3n2C)cc1` was run?
A: 94.2%

Q: `O=C(C=Cc1ccc2ccccc2n1)c1ccncc1` was tested. Which Pct of control did it give?
A: 39.1%

Q: How did the Pct of control turn out when `Cc1cccc(C(C)c2cnc[nH]2)c1C.Cl` (stereo not drawn) [S3060] was run?
A: 91.6%

Q: Which Pct of control does the source give for `CCCC1OC2CC3C4CCC5=CC(=O)C=CC5(C)C4C(O)CC3(C)C2(C(=O)CO)O1` (stereo not drawn) here?
A: 101%

Q: `CC(C)Oc1ccc(-c2cnc3c(-c4ccnc5ccccc45)cnn3c2)cc1` was tested. Which Pct of control did it give?
A: 89.1%

Q: For `Cn1cc(-c2ccc3ncc(Cc4ccc5ncccc5c4)n3n2)cn1`, which Pct of control is on record?
A: 93.2%

Q: How did the Pct of control turn out when `O=c1cc(-c2cccc3c2Sc2ccccc2S3)oc(N2CCOCC2)c1` was run?
A: 88.7%

Q: With `Cl.Cn1c(CCCC(=O)O)nc2cc(N(CCCl)CCCl)ccc21` as the compound, how does the Pct of control read?
A: 99.1%

Q: Which Pct of control does the source give for `CCOc1nc2cccc(C(=O)OC(C)OC(=O)OC3CCCCC3)c2n1Cc1ccc(-c2ccccc2-c2nn[nH]n2)cc1` (stereo not drawn) here?
A: 32.4%

Q: Which Pct of control does the source give for `Cc1cccc(C)c1NC(=O)C1CCCCN1C.Cl` (stereo not drawn) here?
A: 95.5%

Q: With `CC(=O)NS(=O)(=O)c1ccc(NC(=O)c2ccccc2C(=O)O)cc1` as the compound, how does the Pct of control read?
A: 96.2%

Q: For `O=c1c2ccccc2nc2n1CCc1c-2[nH]c2ccccc12`, which Pct of control is on record?
A: 100%

Q: `CC1C=CC=CCCC=CC=CC=CC=CC(OC2OC(C)C(O)C(N)C2O)CC2OC(O)(CC(O)C(O)CCC(O)CC(O)CC(O)CC(=O)OC(C)C(C)C1O)CC(O)C2C(=O)O` (stereo not drawn) was tested. Which Pct of control did it give?
A: 94.3%

Q: Which Pct of control does the source give for `CCCCCCNC(=O)n1cc(F)c(=O)[nH]c1=O` here?
A: 110%

Q: For `CC1=NN(c2ccc(C(=O)O)cc2)C(=O)C1=Cc1ccc(-c2cc(C)c(C)cc2[N+](=O)[O-])o1`, which Pct of control is on record?
A: 18%

Q: `CN1C(=O)CCS(=O)(=O)C1c1ccc(Cl)cc1` (stereo not drawn) was tested. Which Pct of control did it give?
A: 95.4%

Q: For `CCCCCCCCCCCCCCCC(=O)OCC(O)C1OC(=O)C(O)=C1O` (stereo not drawn), which Pct of control is on record?
A: 33.2%

Q: For `Cc1cc(C(C#N)c2ccc(Cl)cc2)c(Cl)cc1NC(=O)c1cc(I)cc(I)c1O` (stereo not drawn), which Pct of control is on record?
A: 45.2%

Q: `Cc1ccc(CNc2ncnc3ccc(-c4ccc(CO)o4)cc23)o1` was tested. Which Pct of control did it give?
A: 69.2%

Q: How did the Pct of control turn out when `O=C(Oc1ccc([N+](=O)[O-])cc1)N1CCC(C(O)(c2ccc3c(c2)OCO3)c2ccc3c(c2)OCO3)CC1` was run?
A: 94.2%

Q: How did the Pct of control turn out when `NC(=O)N/N=C/c1ccc([N+](=O)[O-])o1` was run?
A: 106%

Q: `CC(C)Cc1ccc(C(C)C(=O)O)cc1` (stereo not drawn) was tested. Which Pct of control did it give?
A: 93%

Q: With `CC1=CC(=O)NS(=O)(=O)O1.[K]` as the compound, how does the Pct of control read?
A: 95.6%

Q: Which Pct of control does the source give for `CC(=O)OC1(C(C)=O)CCC2C3CC(C)C4=CC(=O)CCC4(C)C3CCC21C` (stereo not drawn) here?
A: 87%

Q: For `CN1CCc2cccc3c2C1Cc1ccc(O)c(O)c1-3.CN1CCc2cccc3c2C1Cc1ccc(O)c(O)c1-3.Cl.Cl.O` (stereo not drawn), which Pct of control is on record?
A: 44.4%

Q: For `CCc1oc2ccccc2c1C(=O)c1cc(Br)c(O)c(Br)c1`, which Pct of control is on record?
A: 103%

Q: With `CCOc1ccccc1-n1c(C(C)N2CCN(C(=O)COc3ccc(Cl)cc3)CC2)nc2ccccc2c1=O` (stereo not drawn) as the compound, how does the Pct of control read?
A: 100%

Q: Which Pct of control does the source give for `CCCNC(C)C(=O)Nc1ccccc1C` (stereo not drawn) here?
A: 96.3%

Q: Which Pct of control does the source give for `CC(C)(C)c1cc(C(C)(C)C)c(NC(=O)c2c[nH]c3ccccc3c2=O)cc1O` here?
A: 111%

Q: How did the Pct of control turn out when `Cl.c1ccc2c(CC3=NCCN3)cccc2c1` was run?
A: 94.8%

Q: Which Pct of control does the source give for `CN(C)CCCN1c2ccccc2Sc2ccc(C(F)(F)F)cc21.Cl` here?
A: 95.7%

Q: How did the Pct of control turn out when `O=c1c(O)c(-c2ccc(O)c(O)c2)oc2cc(O)cc(O)c12` was run?
A: 68%

Q: For `O=NN(CCCl)C(=O)NC1CCCCC1`, which Pct of control is on record?
A: 82.9%

Q: For `Cc1c(Cl)cccc1Nc1ccccc1C(=O)O`, which Pct of control is on record?
A: 99.2%

Q: With `O=C(NCCCNc1nc(Nc2cccc(NC(=O)N3CCCC3)c2)ncc1I)c1cccs1` as the compound, how does the Pct of control read?
A: 105%

Q: How did the Pct of control turn out when `CS(=O)(=O)CCNCc1ccc(-c2ccc3ncnc(Nc4ccc(OCc5cccc(F)c5)c(Cl)c4)c3c2)o1` was run?
A: 88.1%

Q: `CCCCCC=CCC=CCCCCCCCC(=O)OC(COC(=O)CCCCCCCCCCCCCCC)COP(=O)([O-])OCC[N+](C)(C)C` (stereo not drawn) was tested. Which Pct of control did it give?
A: 95.3%

Q: `C[C@@H]1[C@H](O)[C@@H](C)/C=C/C=C/C=C/C=C/C=C/C=C/C=C/[C@H](O[C@@H]2O[C@H](C)[C@@H](O)[C@H](N)[C@@H]2O)C[C@@H]2O[C@](O)(C[C@@H](O)C[C@@H](O)[C@H](O)CC[C@@H](O)C[C@@H](O)CC(=O)O[C@H]1C)C[C@H](O)[C@H]2C(=O)O` was tested. Which Pct of control did it give?
A: 48.7%

Q: For `CN1CCC(OC(c2ccccc2)c2ccccc2)CC1.Cl`, which Pct of control is on record?
A: 89.1%
